Over roughly 33,000 sequences, “E-score (-0.5 to 0.5)” has its median near -0.017; the highest 2% begin near 0.3. The full list was thinned out, with the highest values kept by preference.
Target: T1, Sut1 (UniProt P53032)
T1 sequence: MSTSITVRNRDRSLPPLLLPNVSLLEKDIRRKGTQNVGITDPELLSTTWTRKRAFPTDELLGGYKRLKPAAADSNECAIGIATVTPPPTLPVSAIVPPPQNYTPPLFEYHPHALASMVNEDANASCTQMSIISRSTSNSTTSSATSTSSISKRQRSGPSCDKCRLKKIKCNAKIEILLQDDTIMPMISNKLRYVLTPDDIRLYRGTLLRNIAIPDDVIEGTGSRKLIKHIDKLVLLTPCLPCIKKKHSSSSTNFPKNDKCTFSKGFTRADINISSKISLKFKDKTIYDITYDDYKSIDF
Test: PBM E-score (8-mer binding enrichment) (E-score (-0.5 to 0.5)); higher = stronger / more preferred TF binding
Conditions: protein concentration: 200 nM; construct: GST-full length
Procedure: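 Universal 'all 10-mer' protein binding microarrays (Agilent AMADID 015681) probed with GST-tagged S. cerevisiae TFs (full-length or DBD) made by in vitro transcription/translation (PURExpress), about 100-200 nM. Bound TF was detected with fluorescent anti-GST. Each ungapped 8-mer (which stands for itself and its reverse complement) is scored by the PBM enrichment score (E-score), a modified Wilcoxon-Mann-Whitney statistic from -0.5 to +0.5, computed with the Universal PBM Analysis Suite. Scale: above 0.35 generally sequence-specific binding.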

Sequence	PBM E-score
CGCATTCC	-0.284
GGGACTTA	-0.0858
ACCCGGAA	0.197
GGAAAGAC	-0.0333
AATCGGCC	-0.109
GGAACCTA	-0.00606
ATAAAGAA	0.19
GTAGGAGA	-0.0911
TATAATCA	0.203
CAAACTAA	0.276
CAGCCTGA	-0.275
TAATATGA	0.315
ATCTCCGC	0.399
CAGAGAAG	-0.0543
GCAACTAC	0.0638
AGAGTAGA	0.163
ATATACTC	0.197
GCATATCC	-0.196
CATGTCCA	0.0978
CAGATACC	-0.149
AGGAGTAC	-0.106
TGGTTAAA	0.159
TACTCCGA	0.491
TATTCGGA	0.352
AGTAGAGG	-0.308

Sequence	PBM E-score
AGTTTATA	0.335
CGCACATC	-0.156
TCAGGACA	-0.0448
AAGGGATG	-0.0899
CTGCAAGA	-0.136
CGGCTCAG	-0.117
ACTACTCC	0.226
GAGCTATC	-0.0645
CTCTCGAA	-0.282
CTTCCGGC	0.0877
TAACAGGA	0.0331
AATGTGAG	0.13
CTACTATC	0.312
CTCTCCGA	0.257
CAATATGA	0.181
TGTATAAA	0.157
ATGTCCGC	0.282
TGGGTTAA	-0.0031
AGTCGAAA	0.115
AAAGGGTA	-0.054
GCGCTTGA	0.0596
TACTGAGA	-0.055
GCCCGAAC	-0.00475
CCCCGAAC	0.0945
AAATATTT	0.31

Sequence	PBM E-score
AACAGAGA	-0.0653
ACGGAGTA	0.473
ATAATTTA	0.337
ACTCGGAC	0.411
CCGCTCAA	-0.078
AGCTCCAA	0.0776
ATAACGGA	0.341
GACTCATA	0.0779
TATGATAA	0.233
GTCAAGAA	0.108
GATCCGTA	-0.02
ATGCAGCA	-0.134
ACACGGAA	0.18
CTGGTTTA	-0.0882
ACGGACCA	0.277
GAGGAGTA	-0.0389
GTCCGCAA	0.298
AAGAGTCG	0.00242
GCCCGGGC	-0.0214
ATTAAATG	0.243
ATAAAAAT	0.252
CCCAGCCG	-0.222
GATGCTCC	0.17
ATGAGTCG	-0.157
CCCCAGGC	-0.303

Sequence	PBM E-score
AGATGAGC	-0.0376
GTCCGTAA	0.342
CTTCGGTA	0.0563
GAACAGTC	0.0217
ATCCGTTA	0.275
ACTACAAA	0.302
CGGAGACC	0.315
ATTTTCCG	0.4
TATTAATA	0.167
CAAGCAAC	-0.124
AGAATGCA	0.0147
GCATTATA	0.118
TATACGGA	0.312
ATTTAACG	0.298
AAGTCCCT	-0.131
AAACGGAA	0.331
AGGAATTA	0.137
CATCCACC	-0.0255
GGAAAATA	0.226
CAATATAG	0.1
CTCCGAAA	0.46
CGGAGAAG	0.36
CTTACTTA	0.11

Reference: the supplement of paper PMC3334620
